Screens from PubChem.
HT1080NT lethal – qHTS for induction of synthetic lethality in tumor cells producing 2HG: qHTS for the HT-1080-NT fibrosarcoma cell line. HT-1080-NT fibrosarcoma viability, CellTiter-Glo ATP luminescence, 48 h. Potency, µM (highest dose often 46.1 µM), inactives show at the highest dose activity, negative = less viability, actives largely listed as cytotoxic. 360,000 compounds, 1.6% hits;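 further: NT is the 2HG producing partner of a matched IDH1 knockdown line; potency means the concentration at half of the fitted maximal effect; 0% = DMSO-treated cells and -100% = media-only wells without cells; nearly all actives have a fitted effect of over 55% in size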
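HT-1080-NT; 750 cells/well; 5% FBS RPMI; 48 h compound, 37 degrees C; CellTiter-Glo luminescence; curve fitting and curve-class assignment.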
DT40 TDP1 CPT – qHTS for Inhibitors of human tyrosyl-DNA phosphodiesterase 1 (TDP1): qHTS in cells in presence of CPT. AID 686979, 2013. 420,000 compounds, 12% hits. chicken DT40 Tdp1-/-;hTDP1 cells + 20 nM CPT, ATP luminescence, 48 h. Potency, µM (doses to about 46.2 µM), without a hit: at the highest dose activity change, negative = growth inhibition, actives largely listed as inhibitors; further: potency means the concentration at half of the fitted maximal effect; nearly all actives have a fitted effect of over 55% in size
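Cell growth measured by CellTiter-Glo luminescence after a minimum 48 h, 37 C compound exposure with 20 nM CPT in Tdp1-knockout DT40 cells stably expressing hTDP1, seeded 400/well; qHTS titration format.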
DT40 TDP1 no CPT – qHTS for Inhibitors of human tyrosyl-DNA phosphodiesterase 1 (TDP1): qHTS in cells in absence of CPT. DT40 Tdp1-/- hTDP1 cells, no CPT, ATP luminescence, 48 h. Potency, µM (series often up to 46.2 µM), without a hit: at the highest dose activity change, negative = growth inhibition, hits mostly inhibitors. 420,000 compounds, 15% hits. AID 686978, 2013; further: potency means the concentration at half of the fitted maximal effect; nearly all actives have a fitted effect of over 55% in size
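DT40 Tdp1-/-;hTDP1 cells, no CPT (DMSO vehicle only), 400 cells/well; compounds pin-transferred; ≥48 hr, 37 °C; CellTiter-Glo 30 min RT dark, luminescence read.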
HT1080 IDH1KD tx – qHTS for induction of synthetic lethality in tumor cells producing 2HG: qHTS for the HT-1080-IDH1KD cell line; HT-1080 IDH1 knockdown viability, ATP luminescence, 48 h; Potency, µM (highest dose often 46.1 µM), for inactives: at the highest dose activity, negative = toxicity, actives largely listed as cytotoxic; 360,000 compounds, 2% hits; AID 686971, 2013;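 further: potency means the concentration at half of the fitted maximal effect; 0% = DMSO wells and -100% = cell-free medium wells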
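In this qHTS, HT-1080 cells depleted of IDH1 are exposed for 48 h at 37 °C to compound titrations. Toxicity is scored from CellTiter-Glo luminescence, with DMSO as full viability and medium alone as none.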
IL-1B inflam inh – qHTS for Inhibitors of Inflammasome Signaling: IL-1-beta AlphaLISA Primary Screen; 360,000 compounds, 4.7% hits; THP-1 LPS/ATP IL-1B secretion, AlphaLISA, 16 h; active compounds read low; activity change, % at 57.5 µM; in the data active means activity change below about -50%; inconclusive means mostly about -30% to -49%
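THP-1 cells pretreated 1 hr with compounds (up to 57.5 uM final), then stimulated with LPS (250 ng/mL final) plus ATP (1.25 mM final); secreted IL-1B measured by AlphaLISA after 16 hr, decreased signal indicating inhibition.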
Numbers without * were called inactive; ? = inconclusive; / = no result given; [ ] = remark or other dose. Rows were chosen to be rich in hits. Some 19% of all compounds tested hit in one or more screens of this group. Unless noted, the call rests on the fitted dose curve; in most records, active means well fitted curve in the direction sought with a large enough effect; inconclusive means small, poorly fitted or top-dose-only effect, or another doubt; inactive means no such curve, though single readings can be large; an effect the other way counts as inactive or inconclusive. Unless noted, on the % scale 0 is the no-effect control and ±100 the full control effect.

SMILES	HT1080NT lethal	DT40 TDP1 CPT	DT40 TDP1 no CPT	HT1080 IDH1KD tx	IL-1B inflam inh
CCN1CCN(CCNC(=O)c2ccc3nc(-c4cccc(C)c4)c(-c4cccc(C)c4)nc3c2)CC1	-2.2%	16.4µM*	16.4µM*	-21.4%	0.0
COc1cccc(-c2ncc3ccccc3c2COC(=O)c2ccco2)c1	-3.0%	?	?	-3.7%	34.0
CCn1c(/C=C/N(C(C)=O)c2ccccc2)[n+](CCCS(=O)(=O)[O-])c2cc(Cl)c(Cl)cc21	4.3%	8.9%	21.9%	4.9%	-23.5
CCOC(=O)[C@]12CCCC=C1N(CCC1=CCCCC1)C(=O)[C@H](CC(=O)N1CCCC1)C2	-19.2%	2.06µM*	2.31µM*	-26.9%	29.9
OCC[C@@H]1C[C@H](O)[C@@H](O)[C@]2(CCc3ccccc3CO2)O1	14.7%	-11.6%	-10.3%	10.9%	-1.0
CC1=C(Nc2ccc(C(=O)O)cc2)C(=O)c2ccccc2C1=O	?	?	?	?	30.1
CCN(Cc1ccccc1)Cc1c(O)ccc2c(=O)c(-c3ccccc3OC)c(C(F)(F)F)oc12	/	?	25.9µM*	/	/
O=C(CCS(=O)(=O)c1nc(-c2cccs2)cc(C(F)(F)F)n1)Nc1ccc(F)c(Cl)c1	/	4.61µM*	9.2µM*	/	/
CSc1nc(SCCN(C)C)c2c3c(sc2n1)COC(C)(C)C3	-23.7%	?	18.4µM*	?	-60.9*
CSc1ccccc1C(=O)Nc1cccc(C(C)O)c1 (stereo unspecified)	-0.9%	10.4%	-2.5%	-4.0%	-0.4
O=c1[nH]c(-c2ccc3c(c2)OCO3)nc2c1sc(=S)n2-c1ccccc1	0.6%	7.5%	?	0.3%	58.7
COc1ccccc1NC(=O)CN1CCN(c2ccccc2F)CC1	2.0%	20.6µM*	?	-0.7%	-9.0
COc1cc(-c2nnn(CC(=O)Nc3ccc(OC(F)(F)F)cc3)n2)cc(OC)c1OC	/	20.6µM*	7.31µM*	/	/
CCN(C(=O)CCCCC(=O)N(CC)c1ccccc1)c1ccccc1	14.0%	?	18.4µM*	6.6%	17.6
O=c1c2c3c(sc2n(Cc2ccc(F)cc2Cl)c(=O)n1-c1ccc(Cl)cc1)CCC3	/	-12.1%	-11.3%	/	/
COc1cc(=O)n2c(c1C(=O)N(C)Cc1nonc1C)CCN(C(=O)c1cc(C)ccc1C)CC2	/	5.7%	-3.8%	/	/
COC(=O)C1=C(C)NC(C)=C(C(=O)OC)C1C(=O)OCC(=O)N1CCCCC1C (stereo unspecified)	-2.8%	0.6%	3.0%	-4.6%	3.5
O=C(NCCCN1CCN(c2ccccc2F)CC1)c1ccc2nc(Cc3ccccc3)oc2c1	/	?	25.9µM*	/	/
Clc1cccc(Cc2c(C3CCCCC3)nc3c4ccccc4ccn23)c1	-6.3%	?	16.4µM*	-12.9%	16.9
O=C(NC(NC(=S)Nc1ccc(Cl)cc1Cl)C(Cl)(Cl)Cl)c1cccc([N+](=O)[O-])c1 (stereo unspecified)	?	7.31µM*	5.8µM*	?	-101.8*
Cc1ccc(C(C)C)c(OCC(=O)OCC(=O)c2c(N)n(C)c(=O)n(C)c2=O)c1	-1.9%	-0.9%	16.4%	1.2%	-0.8
CCN(CC)S(=O)(=O)c1cc(C)c(C)cc1OCC(=O)NC1CCCC1	0.0%	14.6µM*	20.6µM*	-12.7%	-3.8
Cc1cc[n+](Cc2ccccc2)c(N)c1	3.7%	-0.7%	-16.4%	-0.6%	11.0
O=C(c1cc(COc2cccc3cnccc23)on1)N1CCC(c2ccccc2Cl)C1 (stereo unspecified)	?	23.1µM*	18.4µM*	-21.5%	-1.2
CCOc1ccc(S(=O)(=O)NCCC(=O)OCC(=O)NC(=O)c2cccn2C)cc1	1.2%	0.3%	-0.5%	8.6%	17.0
SMILES	HT1080NT lethal	DT40 TDP1 CPT	DT40 TDP1 no CPT	HT1080 IDH1KD tx	IL-1B inflam inh
CCCCN(C=O)c1c(CC)nc2c(OCc3ccc(C(F)(F)F)cc3)cccn12	?	11.6µM*	11.6µM*	?	-64.6*
Cc1ccccc1OCc1occc1C(=O)Nc1cccc(-n2cnnn2)c1	-29.4%	23.1µM*	18.4µM*	?	11.4
Cc1ccc(-c2[nH]ncc2C(=O)c2ccccc2C)c(O)c1	13.5%	2.6%	-12.3%	8.5%	-2.3
Fc1cccc(Cc2c(-c3ccco3)nc3c4ccccc4ccn23)c1	?	6.51µM*	6.51µM*	?	-3.0
CCOc1ccc(CCNS(=O)(=O)c2cc3c(cc2C)NC(=O)CO3)cc1OCC	8.0%	-6.2%	?	0.9%	-22.9
Cn1c(=O)c2c(ncn2CC(=O)Nc2cc(S(=O)(=O)N3CCCCC3)ccc2O)n(C)c1=O	3.2%	1.3%	-1.6%	16.2%	13.8
C/C(=N/NC(=O)Cc1cccc2ccccc12)c1cccs1	-1.8%	?	16.4µM*	1.6%	1.4
N#Cc1c(/N=C/c2cc3ccccc3s2)sc2c1CCC2	13.1%	?	23.1µM*	-2.8%	-7.0
COc1ccc(C2Nc3ccccc3C(=O)N2Cc2ccccc2)cc1COc1ccccc1F (stereo unspecified)	/	?	14.1µM*	/	/
N#CC(C#N)=c1ccc2c(c1)NC1(CCCCC1)N=2	?	11.6µM*	10.3µM*	23.1µM*	-104.0*
CC(=O)N1CCC[C@@]2(CCN(C(c3ccccc3)c3ccccc3)C2)C1	/	10.9%	-6.9%	/	/
Nc1nc[nH]c(=O)c1N	/	-0.2%	-6.7%	/	/
CC(=O)n1c(Cl)c(NC(=O)CCl)c2ccccc21	5.62µM*	10.3µM*	11.6µM*	7.08µM*	-100.6*
Cc1ccc(C)c(CSc2nc3c([nH]c4ccccc43)c(=O)n2C)c1	/	6.51µM*	3.26µM*	/	/
O=C(NCc1ccncc1)c1ccc2nc(Cc3ccccc3F)oc2c1	-16.4%	25.9µM*	?	-22.4%	-7.3
CCN(CC)c1ccc2cc(-c3nc4ccccc4n3C)c(=O)oc2c1	?	0.651µM*	1.16µM*	?	33.5
COc1ccccc1NC(=O)CN1CCN(CC(=O)Nc2ccccc2Cl)CC1	13.9%	25.0%	-20.5%	?	21.9
O=C(c1cc[n+]([O-])cc1)N1CCCC(N2CCN(c3cccc(C(F)(F)F)c3)CC2)C1 (stereo unspecified)	-12.2%	10.3µM*	?	-8.3%	0.0
